# Compounds without any hit were thinned out: in the full panel of roughly 79,000, 15% have a hit. Unmarked numbers belong to inactive results. The source made the active and inactive calls. Rule as the data show it: active = growth inhibition above about 70%; inactive = the rest.
# Key:
# [1] = NCI Yeast Anticancer Drug Screen. Data for the rad50 strain (AID 155);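 also: 0% = growth of vehicle-only cultures of the same strain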; conditions: S. cerevisiae rad50 strain growth inhibition; at 50.0 µM; hits give high values
# In short: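 A DNA repair-deficient yeast mutant serves as the test organism; compound-induced growth inhibition is calculated against vehicle-treated cells.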
# [2] = NCI Yeast Anticancer Drug Screen. Data for the mec2-1 strain (AID 157); conditions: S. cerevisiae mec2-1 strain, at 50.0 µM, hits give high values
# In short: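 Using mec2-1 yeast: add compound, measure growth, express inhibition versus vehicle-treated cultures.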
# [3] = NCI Yeast Anticancer Drug Screen. Data for the sgs1 mgt1 strain (AID 161);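 also: 0% = growth of cultures given vehicle only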; conditions: S. cerevisiae sgs1 mgt1 strain, at 50.0 µM, hits give high values
# In short: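 Compounds are added to genetically altered yeast, and growth is compared with cultures given vehicle alone to give percent inhibition.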
# [4] = NCI Yeast Anticancer Drug Screen. Data for the cln2 rad14 strain (AID 165);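 also: 0% = growth equal to vehicle treated cultures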; conditions: S. cerevisiae cln2 rad14 strain, at 50.0 µM, hits give high values
# In short: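 Yeast strain cln2 rad14, bearing defects in cell cycle control and DNA repair, serves as the test system; values reflect growth inhibition compared with vehicle.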
# [5] = NCI Yeast Anticancer Drug Screen. Data for the bub3 strain (AID 167); conditions: S. cerevisiae bub3 mutant strain, at 50.0 µM, hits give high values
# In short: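 Inhibition values come from growth of compound-treated mutant yeast normalised to vehicle-treated controls.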
# [6] = NCI Yeast Anticancer Drug Screen. Data for the mlh1 rad18 strain (AID 175); conditions: S. cerevisiae mlh1 rad18 strain growth inhibition; at 50.0 µM; hits give high values
# In short: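 Steps: expose repair-defective yeast to compound; measure growth; express inhibition against vehicle-treated controls.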
SMILES,growth inhibition [1],growth inhibition [2],growth inhibition [3],growth inhibition [4],growth inhibition [5],growth inhibition [6]
CCCCCCNC(=O)C1=C(C)NC(C)=C(C(=O)NCCCCCC)C1,4.9%,1.35%,-6.4%,-24.9%,6.8%,-42.2%
N/C(=N\N=C\c1ccccn1)NO,1.05%,-12.6%,-5.35%,-6.95%,-6.15%,0.7%
CCC(COC(=O)CC[C@@H](NC(=O)C(C)NC(=O)C(C)OC1C(O)C(CO)OC(OCc2ccccc2)C1NC(C)=O)C(N)=O)NC1c2ccccc2Nc2cccc([N+](=O)[O-])c21 (stereo partly specified),5.65%,-9.7%,-13.8%,6.4%,-17.9%,-10.7%
CCOC(=C\C=C\C1=[N+](C)c2ccccc2C1(C)C)/C=C/C=C1/N(C)c2ccccc2C1(C)C,17.6%,87.6% (active),34.2%,82.5% (active),81.8% (active),27.6%
COc1cc(C(c2c(O)c3ccccc3oc2=O)N2CCCC2)cc(OC)c1OC (stereo unspecified),-1.2%,5%,7.05%,4.05%,-0.3%,2.7%
CNc1nc(N)nc(N)c1N1CCN(c2ccc(C(=O)O)cc2)CC1,13.3%,-0.8%,19.8%,9.95%,17.2%,16.6%
OCC1C=Cc2ccccc21 (stereo unspecified),-3.8%,0.65%,-0.6%,2.15%,14.5%,-2.4%
NC(CS(N)(=O)=O)C(=O)O (stereo unspecified),-6.3%,-3.75%,-1.05%,-51.5%,-3.2%,2.8%
COc1ccc2c(=O)c(Cc3c[nH]c4ccccc34)coc2c1,27.6%,12%,29%,-35.6%,9.85%,19.2%
COc1cc(-c2cc(=O)c3c(O)c(OC)c(OC)c(OC)c3o2)ccc1O,23.4%,10.2%,-14.8%,28.4%,13.1%,14.9%
COc1ccc2nccc(NCCCN3CCN(CCCNc4ccnc5ccc(OC)cc45)CC3)c2c1,15.8%,1%,32.8%,-6.2%,48.5%,-26.9%
CCOC1Oc2ccccc2-c2nc(C)c(C#N)cc21 (stereo unspecified),1.65%,7.75%,15.9%,-66.5%,15.8%,12.4%
Cn1c2c(c3ccccc31)CCN(CCCCN1CCc3c(n(C)c4ccccc34)C1=O)C2,-0.05%,-24.4%,-19.3%,5.25%,-5%,-12.8%
c1csc(C2=NCCC2)c1,0.35%,-6.65%,6.35%,36.5%,31.6%,3.3%
CCCCCCCCCCCCCCCCCCNc1nc(=O)n(C2CC(O)C(COP(=O)(O)O)O2)cc1F (stereo unspecified),12.9%,12.6%,16.8%,17%,9.25%,-23%
C=C(Cl)CSC(C)(C)C,-9.4%,5.8%,-6.7%,-19.6%,-18.2%,-8.5%
Cc1ccc(NC(N)=O)cc1,-33.5%,-43.9%,-24.1%,10.7%,-1.05%,-5.9%
Nc1ccc(-c2cc[cH-]c2)cc1.[Fe+2].c1cc[cH-]c1,8.2%,10.3%,10.8%,12.2%,21.4%,22.6%
N#CC(C(=N/NC(N)=S)/C(=N\NC(N)=S)C(C#N)c1ccccc1)c1ccccc1 (stereo unspecified),-34.5%,-5.35%,-30.8%,-8.25%,-14.2%,-15.7%
CC1(n2[nH]c(=O)n(-c3ccccc3)c2=O)Cn2c(=O)n(-c3ccccc3)c(=O)n2-c2ccccc21 (stereo unspecified),-49.2%,-0.3%,-1%,18.7%,-5.2%,9.1%
O=C(c1ccc(Cl)cc1)N(C(=S)N1CCN(c2ccccc2)CC1)c1ccccc1,-11.5%,-25.9%,-12.1%,-6.3%,-13.8%,-15.1%

SMILES,growth inhibition [1],growth inhibition [2],growth inhibition [3],growth inhibition [4],growth inhibition [5],growth inhibition [6]
O=C(O)CCSCCCCCCCCCCCCSCCC(=O)O,16.5%,18.9%,18.4%,18.8%,-3.65%,25.8%
Cc1ccc(O)c(C(=O)c2ccc(Cl)c(Cl)c2)c1,8.45%,13.9%,54.2%,-0.9%,58.1%,11.2%
CCCCCCCCCCCCCCCCCCCOc1ccc(OCCCCCCCCCC)cc1,33.9%,-2.05%,24.6%,-10.4%,0.2%,7.15%
CCn1cc(C(=O)O)c(=O)c2ccc(-c3ccncc3)cc21,3.35%,8.7%,5.75%,-7.85%,17%,11.4%
NCc1ccccc1,-2.5%,7.75%,-2.2%,-41.4%,-18.9%,-3.85%
CC(CCc1ccccc1)NC1=NCCO1 (stereo unspecified),-9.6%,-12.2%,-16.4%,-23.6%,-1.2%,2.7%
CC(C)c1ccc(C(=O)OCC2CCCO2)cc1 (stereo unspecified),7.95%,13.1%,6.5%,-13.7%,-5.3%,3.65%
CC(=O)Nc1ccc[n+](C)c1,0.65%,17.9%,-6.9%,-3.3%,33.3%,-1.95%
CC(C)OC(CCCl)c1ccc(Cl)cc1 (stereo unspecified),-7%,-9.2%,-22.1%,7.2%,-37.6%,-2.25%
CCOC(C)C(=O)C=O (stereo unspecified),-17.9%,-13.6%,-17.2%,-4.55%,-13.4%,-8.4%
COc1ccc(C=O)c(Br)c1O,-0.65%,-6.85%,-14.2%,22.4%,-12.3%,-16.9%
O=C1CC2(CCC(O)(c3ccc(Cl)cc3)C(C(=O)c3ccc(Cl)cc3)C2)C(=O)c2ccccc2N1 (stereo unspecified),-15.1%,-3.55%,-16.9%,-23.5%,-19.4%,-48.6%
NC(=O)C(F)(F)C(F)(F)C(N)=O,-28.1%,-16.8%,-15%,-51.6%,3.25%,-1.9%
CCc1ccc(NC(=S)NC(=O)c2ccccc2OC)cc1,10.6%,7.05%,9.3%,21.1%,20.4%,3.95%
COc1cccc(C2c3cc4c(cc3OC(N3CCCC3)C2C)OCO4)c1OC (stereo unspecified),24.8%,17.6%,-9.65%,1%,11.4%,29.9%
CC(C)(C)OC(=O)N1CCCC1C(=O)NC(c1ccccc1)c1ccccc1 (stereo unspecified),-35.1%,-56.5%,-37.5%,-18.9%,-13.4%,-40.1%
C/C(=N\NC(=O)/C(C#N)=C\c1ccc(N(CCC#N)CCC#N)cc1)c1ccccc1,0.2%,-14.2%,-20.5%,-6.9%,-7.4%,-1.95%
C1CN(SSN2CCSCC2)CCS1,-2.1%,-18.5%,6.5%,-100%,7.15%,-14.5%
CC(=O)OCC1CC=CCC1C (stereo unspecified),5.35%,-15.7%,-10.2%,1.75%,2.75%,1.5%
COC(=O)C1(OC(=O)Sc2ccccc2)CCN(C)CC1,-19.8%,-5.95%,-7.15%,15.4%,-7.55%,-25.1%
